This note sets out measurements from PubChem BioAssay.

Values without a mark were called inactive. Activity calls are given as the source filed them.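 The calls were made as follows, unless noted: active = inhibition of the reporter signal at or above 50%; inactive = inhibition below 50%.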 Where a SMILES comes first, the peptide text is derived from it. The star is where a group is joined. Boc = CC(C)(C)OC(=O)*

Usually inhibition stands for the change of the read-out against control, counted positive when it falls.

One assay can be described thus: inhibitors of Sendai virus-induced IRF3 signaling, primary screen, TLR/RLR signaling modifier project, cell-based, Sendai virus stimulus, luciferase, 10K MLSCN set (AID 602276;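 active = inhibition at or above 50% at 10 µM; inactive = inhibition below 50%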;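 also: firefly luciferase from ISG56 promoter only with Renilla not read in this screen; 0% = Sendai virus plus DMSO and 100% = medium plus DMSO without virus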). Particulars: HEK293 RL24 IRF3 luciferase reporter, at 10 µM, hits give high values.
Turning to `COc1ccc(-c2nn(-c3ccccc3)cc2/C=N/n2cnnc2)cc1OC`, the inhibition is 1.15%. With `CN(CCC#N)C(=O)COC(=O)c1ccc(Cl)c(S(N)(=O)=O)c1`, the inhibition was 16.3%. As for `CC(C)C(=O)Nc1nnc(CCc2nnc(NC(=O)C(C)C)s2)s1`, the inhibition is 14.6%. The same measure, in the same setting: with `CCN(CCCNC(=O)c1cn(CC)c2ccc(S(=O)(=O)N(C)C)cc2c1=O)c1cccc(C)c1` the figure was 5.55%; with `Cc1ccc(S(=O)(=O)n2nc(OC(=O)c3ccco3)cc2N)cc1`, -8.24%.

Regarding `COc1ccc2c(C(=O)CN(C)C3CCCCC3)c[nH]c2c1`, the inhibition was 20.8%. On the same count and under the same terms, for `CCOC(=O)CN(C)Cc1c[nH]c2ccccc12` the value was 27.3%; for `CCOC(=O)N1CCN(C(=O)CN(C)S(=O)(=O)c2ccc(OC)c(OC)c2)CC1`, 16.2%.

Another assay can be described thus: inhibitors of poly I:C-induced TLR3 signaling, primary screen, cell-based, poly I:C stimulus, luciferase, 10K MLSCN set (AID 602277). The settings on record: HEK293-TLR3 RL24 IRF3 luciferase reporter, at 10 µM, hits give high values.
In the case of `CCN(CC(=O)NC(=O)NCc1ccco1)Cc1nc2ccccc2c(=O)[nH]1`, the inhibition was 15%. The same measure, in the same setting: for `CC(=O)c1nnn(-c2nc(N3CCCC3)nc(N(c3ccccc3)c3ccccc3)n2)c1C` the value was 26.9%; for `CC(NC(=O)c1ccccc1NC(=O)c1ccco1)C(=O)O` (stereo not drawn), 20%. Still for that read-out and setting: for `CCN(CC)S(=O)(=O)c1ccc2oc(C(=O)O)c(C)c2c1` the value was 11.9%; for `CCOc1ccc(N(CC(=O)NCC2CCCO2)S(=O)(=O)c2ccc(OC)c(OC)c2)cc1` (stereo not drawn), 18.4%. On to `O=C(CSc1nnc(-c2cccs2)o1)N1CCOCC1`, for which the inhibition was -10.8%. With `CCc1c(C)nc(N2CCN(Cc3ccccc3)CC2)[nH]c1=O`, the inhibition is 10.6%. Same read-out and setting: with `CCOc1ncccc1C(=O)OCC(=O)Nc1ncc(C(F)(F)F)cc1Cl` the figure was 18%.

On to `O=C(NCc1n[nH]c(=S)n1-c1ccc(F)cc1)c1ccco1`, for which the inhibition is 13.9%. On the same count and under the same terms, with `CCOc1ccccc1N1CCN(c2nc(N)c(C#N)c(CC#N)c2C#N)CC1` the figure was 17.9%. On the same count and under the same terms, for `CCOc1ccc2cc(C#N)c(SCC(=O)N3CCCC3)nc2c1` the value was -15.2%; for `COC(=O)c1ccc(CSc2nc3ccccc3c(=O)n2Cc2ccco2)o1`, -5.19%; for `CCn1c(C(=O)N2CCCC(C(=O)O)C2)cc2sccc21` (stereo not drawn), -4.5%. The same measure, in the same setting: with `CCOC(=O)C(CC)(CCC(=O)O)c1csc(N)n1` (stereo not drawn) the figure was 18%; with `Cc1c(C(=O)O)oc2ccc(S(=O)(=O)NCc3ccccc3)cc12`, 11.8%. Take `COc1cc(-c2noc(-c3cccc(Cl)c3)n2)cc(OC)c1OC`: the inhibition is -21.6%.

Turning to `COc1ccc2c(c1)c1c(n2C(C)=O)C(OC(C)=O)=NCC1`, the inhibition was -6.44%. On the same count and under the same terms, for `Nc1c(C2=NCCO2)nnn1Cc1ccccc1` the value was 19.1%; for `COc1ccccc1-c1noc(-c2cccnc2)n1`, -87.9%; for `CCn1ncc(C2=NOC(C(=O)NCc3ccc(Cl)cc3)C2)c1C` (stereo not drawn), 86.7% (active). Same read-out and setting: with `COC(=O)c1cc(Br)c(=O)n(CCN2CCOCC2)c1` the figure was 20.6%; with `COc1ccc(OC)c(S(=O)(=O)Nc2ccc(C(N)=O)cc2)c1`, 23.9%. `O=C(Cn1nc(-c2ccc(Cl)cc2)ccc1=O)NCCCN1CCN(Cc2ccccc2)CC1`: the inhibition was -23.5%.

Take `CCC1Oc2ccccc2N(CC(=O)Nc2ccc(OC)cc2OC)C1=O` (stereo not drawn): the inhibition was 4.28%. In the case of `COCCCNC(=O)CCc1nc(-c2ccccc2Cl)no1`, the inhibition is 23.4%.

`CC(C)(C)OC(=O)N1CCCC1C(=O)N1CCCC1C(=O)N1CCCC1C(=O)O` (stereo not drawn) (Boc-Pro-Pro-Pro-OH; configuration not given here): the inhibition is 15.3%. On the same count and under the same terms, with `CCOC(=O)N1CCN(S(=O)(=O)c2cc(Cl)c(OC)cc2Cl)CC1` the figure was 1.26%. On the same count and under the same terms, with `c1ccc(Cn2nnnc2C(c2ccccn2)N2CCOCC2)cc1` (stereo not drawn) the figure was 2.75%. On the same count and under the same terms, for `Cc1nn(-c2ccc(F)cc2)c2nc(N)c(C#N)c(-c3cccs3)c12` the value was 20.7%; for `O=C(c1ccc(NS(=O)(=O)c2cccs2)cc1)N1CCCCC1`, -12.6%. For the compound `O=c1c2nnn(Cc3ccccc3)c2ncn1-c1ccccc1`, the inhibition is 25.9%.

For `COc1cccc(CNC(=O)CCn2c(=O)oc3ccccc32)c1`, the inhibition was 20.5%. Same read-out and setting: for `COc1ccc(-c2nn(-c3ccccc3)cc2/C=N/n2cnnc2)cc1OC` the value was 1.32%; for `CN(CCC#N)C(=O)COC(=O)c1ccc(Cl)c(S(N)(=O)=O)c1`, 25.4%. For `CC(C)C(=O)Nc1nnc(CCc2nnc(NC(=O)C(C)C)s2)s1`, the inhibition is 19.9%. Still for that read-out and setting: with `CCN(CCCNC(=O)c1cn(CC)c2ccc(S(=O)(=O)N(C)C)cc2c1=O)c1cccc(C)c1` the figure was 3.96%; with `Cc1ccc(S(=O)(=O)n2nc(OC(=O)c3ccco3)cc2N)cc1`, -6.95%; with `COc1ccc2c(C(=O)CN(C)C3CCCCC3)c[nH]c2c1`, 39.7%. Same read-out and setting: with `CCOC(=O)CN(C)Cc1c[nH]c2ccccc12` the figure was 36.9%. Regarding `CCOC(=O)N1CCN(C(=O)CN(C)S(=O)(=O)c2ccc(OC)c(OC)c2)CC1`, the inhibition is 20.5%.
